Here are results for 15 compounds from PubChem BioAssay.

For part of these data: Entries with a potency or affinity are not part of this list. Activity calls are given as the source filed them.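 The calls were made as follows, unless noted: active = earlier screen potentiator hit that boosts the TRPC4 ion channel at some dose, with a dose response; inactive = no potentiation, no dose response, or not a prior hit.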

Assay [1] deals with TRPC4 beta (transient receptor potential cation channel C4), mouse. Description: activators of mouse TRPC4 channel, confirmation, cell-based, Fluo4 calcium, HEK293 TRPC4beta/mu-opioid, duplicates, 10 µM (AID 2426;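 active = fluorescence ratio normalized to control raised more than 50% in primary screen plus both repeat runs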). To be noted: Fluo4 calcium fluorescence, at 10 µM; stronger effect = higher value.
Assay [2] deals with transient receptor potential cation channel C4 beta (TRPC4), mouse. Nature of the assay: activators of mouse TRPC4 channel, confirmation, cell-based, second round, Fluo4, HEK293 TRPC4beta/mu-opioid, 1 µM (AID 2461;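 active = primary screen active and over 50% activation in each of two duplicate runs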). The note with it: Fluo4 calcium fluorescence, at 1 µM; stronger effect = higher value.
Assay [3] deals with TRPC4 (transient receptor potential cation channel C4 beta), mouse. Description: positive allosteric modulators of mouse TRPC4, confirmation, cell-based, second round, Fluo-4, HEK293 TRPC4beta/mu-opioid, 1 µM (AID 2554;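 active = primary screen hit whose fluorescence ratio, in both repeats, exceeds the weak agonist control mean by 3 SD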). To be noted: DAMGO EC20, Fluo-4 calcium flux, at 1 µM; stronger effect = higher value.
For assay [4], the system named is TRPC4 beta (transient receptor potential cation channel C4), mouse. Nature of the assay: positive allosteric modulators of mouse TRPC4, confirmation, cell-based, Fluo-4, HEK293 TRPC4beta/mu-opioid (AID 2555;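 active = primary screen hit whose calcium fluorescence ratio, in both repeats, exceeds the weak agonist control mean by 3 SD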). The note with it: DAMGO EC20, Fluo-4 calcium flux, at 10 µM; stronger effect = higher value.
Assay [5] has as its target Short transient receptor potential channel 4 (Mus musculus) (UniProt Q9QUQ5). Description: inhibitors of mouse TRPC4 channel, confirmation, cell-based, Fluo4, HEK293 TRPC4beta/mu-opioid (AID 2636;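 active = calcium signal cut by more than 3 SD below the full-agonist control yet still positive, in both repeats and the earlier primary screen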). The note with it: DAMGO, Fluo4 calcium flux, at 10 µM; stronger effect = higher value.
Assay [6] shares this target. Nature of the assay: inhibitors of mouse TRPC4 channel, confirmation, cell-based, second round, Fluo4, HEK293 TRPC4beta/mu-opioid, 1 µM (AID 2637;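 active = calcium signal ratio cut to more than 3 SD under the fully stimulated control mean yet still positive, in both repeats and the primary screen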). The note with it: Fluo4 calcium flux, DAMGO, at 1 µM; stronger effect = higher value.
Assay [7] has the same target. Nature of the assay: mouse TRPC4 channel activators, dose response, cell-based, HEK293 TRPC4/mu-opioid, Fluo-4 calcium (AID 434937;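 active = primary screen activator hit with a dose response curve and TRPC4 channel activation at any tested dose; inactive = no activation, no dose response, or not a primary hit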).
Assay [8] shares this target. Nature of the assay: TRPC4 positive allosteric modulators, dose response, cell-based, HEK293 TRPC4/mu-opioid, Fluo-4 calcium, EC20 DAMGO (AID 434941).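 Also: calcium entry triggered by an EC20 dose of DAMGO at the co-expressed mu-opioid receptor.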
For assay [9] the target is unchanged. Nature of the assay: mouse TRPC4 channel inhibitors, dose response, cell-based, HEK293 TRPC4/mu-opioid, Fluo-4 calcium (AID 434942;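 active = primary screen inhibitor hit that blocks the TRPC4 channel at some tested dose, yielding a dose curve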).
The target in assay [10] is Short transient receptor potential channel 6 (Mus musculus) (UniProt Q61143). Nature of the assay: inhibition of mouse TRPC6 channel, confirmation, selectivity assay for TRPC4 inhibitor project, cell-based, HEK293, membrane potential dye, duplicate (AID 434948;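 active = active in primary screen and both duplicates, each dropping signal beyond three positive-control SD with fluorescence still positive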). To be noted: HEK293 TRPC6, membrane potential dye fluorescence, at 10 µM, stimulated with maximal-effect acetylcholine; stronger effect = higher value.
Chain of Short transient receptor potential channel 6 (Mus musculus) (Q61143 whole entry, looked up): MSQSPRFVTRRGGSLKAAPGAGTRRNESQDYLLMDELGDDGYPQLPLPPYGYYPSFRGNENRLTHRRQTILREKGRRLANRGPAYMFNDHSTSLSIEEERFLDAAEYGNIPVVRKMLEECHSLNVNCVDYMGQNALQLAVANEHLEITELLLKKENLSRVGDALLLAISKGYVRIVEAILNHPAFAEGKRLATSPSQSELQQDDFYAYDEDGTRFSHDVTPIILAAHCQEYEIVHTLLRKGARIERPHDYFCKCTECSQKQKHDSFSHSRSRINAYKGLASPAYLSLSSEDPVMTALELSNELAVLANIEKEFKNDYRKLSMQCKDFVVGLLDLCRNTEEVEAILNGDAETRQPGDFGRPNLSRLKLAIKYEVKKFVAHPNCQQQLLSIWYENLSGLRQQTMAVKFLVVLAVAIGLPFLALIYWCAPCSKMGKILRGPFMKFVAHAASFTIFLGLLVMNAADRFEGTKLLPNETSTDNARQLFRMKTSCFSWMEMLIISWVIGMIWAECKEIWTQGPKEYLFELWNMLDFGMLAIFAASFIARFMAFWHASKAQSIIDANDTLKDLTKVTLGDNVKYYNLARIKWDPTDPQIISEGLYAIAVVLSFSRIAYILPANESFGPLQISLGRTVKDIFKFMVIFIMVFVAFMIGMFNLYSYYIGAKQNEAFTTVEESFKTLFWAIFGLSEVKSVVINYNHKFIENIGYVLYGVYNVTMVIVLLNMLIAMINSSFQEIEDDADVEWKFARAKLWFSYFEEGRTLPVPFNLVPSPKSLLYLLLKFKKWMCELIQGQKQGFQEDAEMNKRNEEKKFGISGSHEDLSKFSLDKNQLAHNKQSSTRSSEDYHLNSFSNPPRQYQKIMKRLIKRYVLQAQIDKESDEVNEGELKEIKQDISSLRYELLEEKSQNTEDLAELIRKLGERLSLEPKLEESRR

Assay [11] shares this target. Nature of the assay: activation of mouse TRPC6 channel, confirmation, selectivity assay for TRPC4 activator project, cell-based, HEK293, membrane potential dye, duplicate (AID 434950;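 active = membrane potential signal rise above negative control mean plus 3 SD in both duplicates, also active in the earlier TRPC4 screen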). To be noted: HEK293 TRPC6, membrane potential fluorescence, at 10 µM; stronger effect = higher value.
Assay [12] shares this target. Nature of the assay: TRPC6 potentiation by TRPC4 potentiator hits, confirmation, selectivity assay for TRPC4 potentiator project, HEK293 cells, membrane potential dye, duplicate (AID 434952;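 active = compound raising the membrane signal above positive-control mean plus 3 SD in both repeats, and a primary screen hit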). The note with it: HEK293 TRPC6, membrane potential dye fluorescence, at 10 µM, maximal acetylcholine added after compound; stronger effect = higher value.
Assay [13] concerns the target Short transient receptor potential channel 4 (Mus musculus) (UniProt Q9QUQ5). Nature of the assay: calcium flux activators in TRPC4/5HT1a cells, counter-screen for TRPC4 activator project, cell-based, second counter screen, HEK293 TRPC4/5HT1a, Fluo-4 (AID 434977;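 active = calcium signal rise above buffer-control mean plus 5 SD in both duplicates, and also a hit in the primary screen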;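 as to activation: plate controls were assay buffer for no effect and maximal serotonin response for full effect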). The note with it: Fluo-4 calcium flux, at 10 µM; stronger effect = higher value.
A short description of assay [14]: calcium flux inhibitors in TRPC4/5HT1a cells, confirmation, counter-screen for TRPC4 inhibitor project, cell-based, second counter screen, HEK293 TRPC4/5HT1a, Fluo-4 (AID 434978;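 active = primary screen active whose calcium signal fell more than 3 SD beyond the full-serotonin control mean in both duplicate plates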;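 also: serotonin given first at submaximal then at maximal dose after compound preincubation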). The note with it: Fluo-4 calcium flux, at 10 µM, serotonin added to trigger calcium flux; stronger effect = higher value.
The subject of assay [15] is TRPC4 (mouse), co-expressed with 5HT1a in HEK293. Nature of the assay: calcium flux potentiators in TRPC4/5HT1a cells, confirmation, counter-screen for TRPC4 potentiator project, cell-based, second counter screen, HEK293 TRPC4/5HT1a, Fluo-4 (AID 434979;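 active = signal rise over 3 SD above mean of control wells given weak agonist, in both repeats and first screen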). The note with it: Fluo-4 calcium flux, at 10 µM, serotonin added at its EC20 dose; stronger effect = higher value.
Assay [16] can be described thus: calcium flux activation in mu-opioid HEK293 cells, confirmation, counter-screen for TRPC4 activator project, cell-based, HEK293 mu-opioid receptor line (AID 449723;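 active = hit in primary screen, with calcium signal over 5 SD above buffer well mean in both duplicates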;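 also: counter screen cells carry the mu-opioid receptor alone and lack TRPC4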). To be noted: Fluo-4 calcium fluorescence, at 10 µM; stronger effect = higher value.
Assay [17] is described as follows: calcium flux enhancement in mu-opioid HEK293 cells, confirmation, counter-screen for TRPC4 allosteric potentiator project, cell-based, HEK293 mu-opioid receptor line (AID 449724;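 active = calcium signal rise more than 3 SD above the low-dose agonist control mean, in both duplicate plates and the primary screen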;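 also: HEK293 cells carrying mu-opioid receptor only with no TRPC4 channel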). The note with it: Fluo-4 calcium flux, at 10 µM, compound added before EC20 DAMGO stimulus; stronger effect = higher value.

Chain of Short transient receptor potential channel 4 (Mus musculus) (Q9QUQ5 whole entry, looked up): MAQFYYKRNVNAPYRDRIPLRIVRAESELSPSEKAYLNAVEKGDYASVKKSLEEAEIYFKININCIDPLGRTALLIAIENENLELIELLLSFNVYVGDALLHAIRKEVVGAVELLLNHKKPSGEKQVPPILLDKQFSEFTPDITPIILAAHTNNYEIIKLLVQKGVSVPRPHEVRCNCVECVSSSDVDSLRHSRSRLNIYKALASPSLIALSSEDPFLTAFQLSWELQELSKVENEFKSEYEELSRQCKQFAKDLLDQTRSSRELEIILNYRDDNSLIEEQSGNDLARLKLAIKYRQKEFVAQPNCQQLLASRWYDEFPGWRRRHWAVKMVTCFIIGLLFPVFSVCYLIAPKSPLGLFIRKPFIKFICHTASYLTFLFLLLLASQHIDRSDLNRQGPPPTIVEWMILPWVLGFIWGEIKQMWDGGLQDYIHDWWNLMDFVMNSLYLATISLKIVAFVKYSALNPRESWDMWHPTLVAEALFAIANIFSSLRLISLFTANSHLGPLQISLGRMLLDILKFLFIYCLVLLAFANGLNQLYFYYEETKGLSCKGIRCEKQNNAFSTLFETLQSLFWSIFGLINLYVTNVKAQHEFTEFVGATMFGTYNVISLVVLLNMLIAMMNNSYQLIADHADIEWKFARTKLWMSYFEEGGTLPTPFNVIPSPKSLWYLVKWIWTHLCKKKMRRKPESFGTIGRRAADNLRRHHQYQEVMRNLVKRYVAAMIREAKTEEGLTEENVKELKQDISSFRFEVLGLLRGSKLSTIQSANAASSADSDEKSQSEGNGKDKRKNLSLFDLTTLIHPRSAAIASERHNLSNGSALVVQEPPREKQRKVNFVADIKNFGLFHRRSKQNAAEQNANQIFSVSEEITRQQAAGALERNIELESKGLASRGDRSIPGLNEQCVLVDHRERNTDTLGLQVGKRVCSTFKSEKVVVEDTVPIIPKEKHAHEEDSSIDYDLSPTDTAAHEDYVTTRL

Consider `CCOC(=O)C1C(=O)C=C(c2ccc(C)cc2)CC1c1cccc([N+](=O)[O-])c1` (stereo not given), for which the result in assay [1], in [2], in [3], in assay [5], in [6] and in [7] was inactive. Besides, the outcome in [8], in [9], in assay [10], in [11], in assay [12] and in assay [13] was inactive. Moreover, the outcome in [14], in assay [16] and in [17] was inactive. Besides, the potentiation in assay [4] is 46% (active); in assay [15], 38.9% (active).
On to `C=CCNC(=S)N1CCN(CCN=Cc2c(C)[nH]n(-c3ccc([N+](=O)[O-])cc3)c2=O)CC1`, for which the outcome in [1], in assay [2], in assay [3], in [4], in assay [5] and in assay [6] was inactive. For the same compound, the result in [7], in assay [8], in assay [9], in [10], in assay [11] and in assay [12] was inactive. The result in assay [13], in assay [14], in assay [15], in [16] and in [17] was inactive.
As for `Cc1c(CCOC(=O)c2ccccc2)sc[n+]1CC(=O)c1ccc(Br)cc1`, the outcome in assay [1], in [2], in [3], in assay [4], in assay [5] and in assay [6] was inactive. Further, the result in [7], in assay [8], in [9], in [10], in assay [11] and in assay [12] was inactive. In addition, the result in [13], in assay [14], in assay [15], in assay [16] and in [17] was inactive.
As to `CCCN(CCC)CCCNC(=O)c1cc2c(=O)n(C)c3ccccc3c2n1C`, the result in assay [1], in assay [2], in assay [4], in assay [5], in [6] and in assay [7] was inactive. Besides, the outcome in [8], in assay [9], in assay [10], in assay [11], in [12] and in assay [14] was inactive. Also, the outcome in [16] and in [17] was inactive. Besides, the results for the potentiation in assay [3] and in [15] were 23% (active) and 23.1% (active), respectively. Besides, the activation in assay [13] was 6.09% (active).
Regarding `CSc1ncccc1C(=O)OCC(=O)N(CC(C)C)c1c(N)n(Cc2ccccc2)c(=O)[nH]c1=O`, the result in [1], in assay [2], in assay [3], in assay [4], in [5] and in assay [6] was inactive. For the same compound, the outcome in [7], in [8], in assay [9], in assay [10], in [11] and in [12] was inactive. For the same compound, the outcome in assay [13], in assay [14], in assay [15], in assay [16] and in assay [17] was inactive.
Consider `CC(=O)c1cccc(Nc2cc(C)nc3c(C)cc(C)cc23)c1`, for which the result in assay [1], in assay [2], in [3], in assay [4], in assay [5] and in assay [6] was inactive. In addition, the outcome in assay [7], in assay [8], in assay [9], in assay [11], in [12] and in assay [13] was inactive. The outcome in [14], in [15], in assay [16] and in assay [17] was inactive. Further, the inhibition in assay [10] was 25.5% (active).
`CSc1ccc(S(=O)(=O)NCC(=O)OCC(=O)N(C)Cc2ccccc2)cc1[N+](=O)[O-]`: the result in assay [1], in assay [2], in assay [3], in assay [4], in assay [5] and in assay [6] was inactive. In addition, the outcome in [7], in assay [8], in assay [9], in [10], in assay [11] and in [12] was inactive. For the same compound, the result in assay [13], in [14], in [15], in assay [16] and in [17] was inactive.
Turning to `CC1(C(=O)OCc2cc(=O)n3cc(Br)ccc3n2)CC1(Cl)Cl` (stereo not given), the result in [1], in assay [2], in [5], in [6], in [7] and in assay [8] was inactive. Also, the result in assay [9], in assay [10], in [11], in assay [12], in assay [13] and in assay [14] was inactive. Further, the result in assay [16] and in assay [17] was inactive. The potentiation in [3] was 15% (active); in assay [4] it was 84% (active); in assay [15] it was 56.2% (active).
Regarding `CCCCC(=O)Nc1cccc2c1C(=O)N(c1ccccc1)C2=O`, the outcome in assay [1], in assay [2], in assay [3], in [4], in [5] and in [6] was inactive. Besides, the outcome in assay [7], in assay [8], in assay [9], in assay [10], in assay [11] and in assay [12] was inactive. Also, the result in assay [13], in assay [14], in assay [15], in [16] and in assay [17] was inactive.
`CC(CCc1ccc(O)cc1)N(C)CCc1ccccc1` (stereo not given): the result in assay [1], in assay [2], in assay [3], in [4], in [5] and in assay [6] was inactive. The result in [7], in assay [8], in assay [9], in assay [10], in [11] and in assay [12] was inactive. For the same compound, the result in assay [13], in assay [14], in assay [15], in assay [16] and in [17] was inactive.
As to `CCCn1c(=O)c(C(=O)NCC2CCCO2)c(O)c2ccccc21` (stereo not given), the result in assay [1], in [2], in assay [5], in assay [6], in [7] and in assay [8] was inactive. Further, the outcome in assay [9], in assay [10], in [11], in assay [12], in [13] and in assay [14] was inactive. In addition, the outcome in assay [16] and in assay [17] was inactive. The potentiation in assay [3] was 16% (active); in assay [4], 11% (active); in assay [15], 7.45% (active).
Regarding `CCOC(=O)c1c(C)n(C)c2ccc(OCC(O)CNCCc3ccccc3)cc12` (stereo not given), the result in [1], in [2], in assay [3], in assay [4], in assay [5] and in [6] was inactive. Moreover, the outcome in assay [7], in assay [8], in [9], in assay [10], in assay [11] and in assay [12] was inactive. For the same compound, the outcome in [13], in assay [14], in [15], in [16] and in assay [17] was inactive.
In the case of `Cc1cc(SCC(=O)c2cccc([N+](=O)[O-])c2)nc(=O)[nH]1`, the result in assay [1], in assay [2], in [3], in assay [5], in assay [6] and in assay [7] was inactive. Besides, the outcome in assay [8], in assay [9], in assay [10], in [11], in [12] and in [13] was inactive. Moreover, the outcome in assay [14], in assay [16] and in assay [17] was inactive. For the same compound, the potentiation is 23% (active) in assay [4] and 57.9% (active) in [15].
With `CCOc1cc(/C=C(\C#N)C(=O)Nc2cccc(C(=O)O)c2)cc(Br)c1OC(=O)c1ccc(OC)cc1`, the outcome in assay [1], in assay [2], in assay [3], in assay [5], in assay [6] and in assay [7] was inactive. Further, the result in [8], in [9], in [10], in assay [11], in assay [12] and in [13] was inactive. Moreover, the outcome in assay [14], in assay [16] and in assay [17] was inactive. In addition, the figures for the potentiation in assay [4] and in assay [15] were 28% (active) and 16.7% (active), respectively.
Turning to `COc1ccc(CNC(=O)C(C)NCc2ccc(S(N)(=O)=O)cc2)cc1` (stereo not given), the outcome in assay [1], in assay [2], in assay [3], in assay [4], in assay [5] and in assay [6] was inactive. Further, the result in [7], in assay [8], in assay [9], in [10], in assay [11] and in assay [12] was inactive. Further, the result in assay [13], in assay [14], in assay [15], in assay [16] and in assay [17] was inactive.
